Source: PubChem BioAssay

These compounds were tested against NADPH oxidase 2 (Homo sapiens) (UniProt P04839) (assay: compounds shifting NOX2 Amplex Red fluorescence – cell-based, HEK293-NOX2, PMA-stimulated, NOX inhibitor project, primary screen (AID 1159; also: test concentration not given here)). Conditions: 45 min, higher = more signal, called active from +8 up or from −8 down.
NADPH oxidase 2 (Homo sapiens), sequence (P04839 whole entry, looked up): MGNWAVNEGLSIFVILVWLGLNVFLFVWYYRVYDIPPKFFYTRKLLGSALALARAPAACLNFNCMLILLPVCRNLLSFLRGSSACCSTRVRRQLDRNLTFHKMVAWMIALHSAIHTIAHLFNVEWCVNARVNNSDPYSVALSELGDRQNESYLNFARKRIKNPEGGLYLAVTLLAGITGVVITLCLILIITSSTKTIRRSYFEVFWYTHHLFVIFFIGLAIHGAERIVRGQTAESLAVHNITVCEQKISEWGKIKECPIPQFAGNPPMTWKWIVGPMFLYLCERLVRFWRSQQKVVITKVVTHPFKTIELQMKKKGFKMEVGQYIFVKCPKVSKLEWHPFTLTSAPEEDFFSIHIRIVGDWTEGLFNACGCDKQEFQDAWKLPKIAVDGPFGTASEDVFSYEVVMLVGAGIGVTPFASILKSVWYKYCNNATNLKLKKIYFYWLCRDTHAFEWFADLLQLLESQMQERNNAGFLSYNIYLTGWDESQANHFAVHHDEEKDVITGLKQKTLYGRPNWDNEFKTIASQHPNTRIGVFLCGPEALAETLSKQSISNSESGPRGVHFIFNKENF

z-score, inactive:
O=C1N(Cc2ccccc2)Cc2ccccc2C[C@@]12COC(c1ccc(OCCCO)cc1)=N2 -5.75
COCCCNC(=O)[C@@]1(c2ccc([N+](=O)[O-])cc2)CC(=O)N(C2CCCCC2)[C@@H]1c1ccc(CO)cc1I 1.78
CO[C@H]1O[C@H](CO)[C@@H](OC(=O)Nc2ccccc2)[C@@H]2OC(=O)[C@@H](Cc3ccccc3)C/C=C/C[C@H](Cc3ccccc3)C(=O)O[C@@H]12 -2.79
O=C1O[C@@H](c2ccccc2)[C@@H](c2ccccc2)N2[C@@H](c3ccc(OCCO)cc3)[C@]3(C(=O)Nc4ccc(C#CC5=CCCCC5)cc43)[C@@H](C(=O)Nc3nc4ccccc4s3)[C@H]12 1.01
COCCOC(=O)N1C(=O)[C@@]2(c3cc(C#CC4(O)CCCCCC4)ccc31)[C@H](C(N)=O)[C@H]1C(=O)O[C@H](c3ccccc3)[C@H](c3ccccc3)N1[C@@H]2c1ccc(OCCO)cc1 1.52
COC(=O)C(CC#Cc1ccc2c(c1)[C@]1(C(=O)N2)[C@H](C(N)=O)[C@H]2C(=O)O[C@H](c3ccccc3)[C@H](c3ccccc3)N2[C@@H]1c1ccccc1OCCO)C(=O)OC 1.9
Cc1ccc(S[C@]2(C(=O)NCC(C)C)CC(=O)N(C(C)C)[C@@H]2c2ccc(CO)cc2I)cc1 2.02
CN1C2C=C(c3ccc(CO)cc3)C(C3C(=O)N(C(N)=O)C(=O)C32)C1C1CC1 (centres undefined) -1.57
[N-]=[N+]=NCc1ccccc1[C@H]1OC(c2ccc(OCCCO)cc2)=N[C@@]1(CCS(=O)(=O)c1ccccc1)C(=O)O 1.09
